3T3 cytotox – NIH 3T3 cell cytotoxicity; NIH 3T3 viability, CellTiter-Glo ATP luminescence, 48-72 h; Potency, µM (highest dose often 96.7 µM), inactives show top-dose activity change, negative = cytotoxicity, actives largely listed as inhibitors; actives 4.3% (n = 94,000); AID 1345082; further: nearly all actives have a fitted effect of over 55% in size
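Cytotoxicity is measured as loss of cellular ATP: NIH 3T3 cells (400/well) are exposed to compound for 48 or 72 hr at 37 °C, then CellTiter-Glo luminescence is imaged after 10 min at room temperature.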
HEK293 tox – HEK 293 cell cytotoxicity. HEK 293 viability, ATP luminescence (CellTiter-Glo), 48-72 h. Potency, µM (doses to about 115 µM), without a hit: at the highest dose activity change, negative = cytotoxicity, actives largely listed as inhibitors. actives 6.6% (n = 94,000); further: nearly all actives have a fitted effect of over 60% in size
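HEK 293 cells at 250 cells/well were exposed to compounds by pintool transfer for 48 or 72 hr at 37 degree Celsius, 5% CO2. Viability was read as ATP-coupled luminescence with CellTiter-Glo after 10 min at room temperature.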
GPT2 inhibitor – GPT2 alanine aminotransferase inhibition. Recombinant GPT2, coupled pyruvate oxidase/HRP Amplex Red fluorescence. Q8TD30. actives 0.25% (n = 100,000). AID 1671188. Potency, µM (top dose mostly 57.7 µM), for inactives: at the top dose activity change, negative = inhibition, actives largely listed as inhibitors; further: nearly all actives have a fitted effect of over 60% in size
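GPT2 10ng/uL, a-KG 250uM, L-Ala 2mM, HEPES pH7.5 + 0.0001% Tween; 30 min RT. Then Amplex mix (PO/HRP/ThPP), 30 min RT dark, fluorescence. AOA 50uM used as positive control.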
hNpr1 antagonist – human Npr1 receptor antagonism. AID 1347048. Potency, µM (doses to about 46.3 µM), inactives show at the top dose activity change, negative = inhibition, hits mostly inhibitors. HEK293 hNpr1 GloSensor cGMP, ANP-stimulated luminescence. actives 1.6% (n = 76,000); calls by dose curve; further: nearly all actives have a fitted effect of over 60% in size
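HEK293 cells stably expressing human Npr1 and cGMP GloSensor pGS-40F, loaded 2 h with 2% GloSensor reagent, given compound 30 min at room temperature. Luminescence read before and 20 min after 0.1 nM hNppA.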
Luciferase inh – blocks purified firefly luciferase enzyme activity. P08659. purified P. pyralis luciferase, luminescence, biochemical. Potency, µM (series often up to 115 µM), most hits filed as inhibitors. actives 2.5% (n = 76,000). AID 1347043; further: nearly all actives have a fitted effect of over 65% in size
Target sequence (P08659 whole entry, looked up): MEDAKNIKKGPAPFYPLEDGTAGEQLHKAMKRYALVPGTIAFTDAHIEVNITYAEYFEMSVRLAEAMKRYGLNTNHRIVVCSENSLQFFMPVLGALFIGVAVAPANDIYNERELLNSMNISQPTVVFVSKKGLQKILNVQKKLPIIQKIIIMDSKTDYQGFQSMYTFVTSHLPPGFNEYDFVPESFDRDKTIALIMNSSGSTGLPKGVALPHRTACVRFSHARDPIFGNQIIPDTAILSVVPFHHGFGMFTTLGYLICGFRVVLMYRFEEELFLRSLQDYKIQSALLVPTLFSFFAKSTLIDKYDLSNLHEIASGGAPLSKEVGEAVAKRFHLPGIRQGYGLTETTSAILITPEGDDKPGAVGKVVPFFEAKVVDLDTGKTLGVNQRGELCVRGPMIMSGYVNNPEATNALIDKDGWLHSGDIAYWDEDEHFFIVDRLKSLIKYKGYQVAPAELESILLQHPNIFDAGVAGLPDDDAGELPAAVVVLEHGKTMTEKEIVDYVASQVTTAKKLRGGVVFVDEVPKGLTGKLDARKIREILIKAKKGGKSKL
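Cell-free enzyme assay, 10nM P. pyralis luciferase, luciferin and ATP each at 10uM. Inhibition profiled over a 6-point titration, read as luminescence.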
* hit, by the source's call; i = inactive; ? = inconclusive; nt = no result shown; [ ] = dose if it differs, or a comment. Sampled rows, rich in hits. Any-hit rate of the full collection: about 10%. Unless noted, the call rests on the fitted dose curve; in most records, active means well fitted curve in the direction sought with a large enough effect; inconclusive means small, poorly fitted or top-dose-only effect, or another doubt; inactive means no such curve, though single readings can be large; an effect the other way counts as inactive or inconclusive. On the % scale 0 is the no-effect control and ±100 the full control effect; potency means the concentration at half of the fitted maximal effect.

SMILES	3T3 cytotox	HEK293 tox	GPT2 inhibitor	hNpr1 antagonist	Luciferase inh
CCOc1ccc(C(=O)N2CCN(c3cc(-c4ccc(OC)cc4)[nH]n3)CC2)cc1	?	?	i	-23%	i
COc1ccc(-c2cc(C(=O)NCC(F)(F)F)c3c(C4CCNC4)nn(C)c3n2)cc1 (centres undefined)	?	79µM*	i	nt	nt
OCc1cccc(-c2ccc3ncc(Nc4cccc(C(F)(F)F)c4)n3n2)c1	50µM*	?	?	-20%[70.6 µM]	i
COc1ccc(C(=O)N2CCC(Oc3nccnc3N(C)C)C2)c(OC)c1 (centres undefined)	i	?	i	0%	20µM*
CN1C(=O)CO[C@H](c2ccc(NC(=O)c3cccc(C#N)c3)cc2)[C@H]1CO	-6%[174 µM]	-10%[172 µM]	i	5%[70.6 µM]	i
O=C(NC1CC1)C1CCN(C(=O)c2ncn3c2COC(c2ccc(F)cc2)C3)CC1 (centres undefined)	i	8%	-2%	3%	35µM*
COc1cccc(-c2ccc(NC(=O)C3CCCN3Cc3cnn(C)c3)cc2)c1 (centres undefined)	?	45µM*	1%	-1%	i
c1ccc(Oc2cc3c(cn2)NCCN(Cc2cnc[nH]2)C3)cc1	-25%[138 µM]	?	-2%[88.5 µM]	-27%[70.6 µM]	i
COc1ccccc1C(=O)N1CCC2(CC1)COc1ccccc1CN2	?	63µM*	i	6%[70.6 µM]	i
O=C(c1cc(Cl)ccc1F)N1CCN(c2cc(-c3ccccc3)[nH]n2)CC1	?	?	i	-20%	i
COc1ccc(F)cc1-c1ccc(CN2CCC(NC(=O)NC3CCCC3)C2)cc1 (centres undefined)	13µM*	20µM*	nt	nt	nt
Cc1ccc(-n2c(C3CCN(C(=O)c4ccc(C)nc4)CC3)n[nH]c2=O)cc1	25µM*	2%	i	3%	i
Cc1cc(C)cc(-c2ccc(CN3CCCC(NC(=O)N(C)C)C3)cc2)c1 (centres undefined)	?	32µM*	-11%	nt	nt
O=C(C1CC1)N1CCC(OC2CCN(Cc3cccnc3)CC2)CC1	i	6%	i	-2%	i
COc1ccc(CN2CC(CNc3ccccc3)C3(C2)CN(c2ccccc2)C3)cc1O (centres undefined)	28µM*	40µM*	?	-8%[70.6 µM]	i
COCCCNC(=O)c1cc(C2CC2)nc2c1c(C1CCCN1)nn2-c1ccccc1 (centres undefined)	?	?	i	nt	nt
O=C(NC1CCCCCCC1)C1CCN(C(=O)c2ncn3c2COC(c2ccccc2)C3)CC1 (centres undefined)	1%	6%	3%	-22%	18µM*
COc1cc(-c2nc(-c3c(C)noc3C)cc3[nH]c(C)cc23)ccn1	?	89µM*	-10%[88.5 µM]	-17%[70.6 µM]	i
CC(=O)Nc1nc2c(Oc3cc(-c4ccc(C(F)(F)F)cc4)ncn3)cccc2s1	nt	nt	0%	nt	nt
O=C(c1cccc(O)c1)N1CC(CNc2ccccc2)C2(C1)CN(c1ccccc1)C2 (centres undefined)	50µM*	63µM*	-12%[88.5 µM]	-8%[70.6 µM]	i
Cn1c2c(c3ccccc31)CN(C(=O)Nc1ccc(Cl)cc1Cl)CC2	?	?	i	-19%	25µM*
COc1cc(CN2CCC3(CC2)C(=O)NCN3Cc2ccc(Cl)cc2)ccc1F	?	?	i	3%	i
Cc1ccc(-c2cc3c(=O)n(CCNC(=O)c4cc(Cl)ccc4F)ccn3n2)cc1C	1%	0%	-4%	-1%	i
O=C(CCC1CCCC1)N1CC(c2noc(COc3ccccc3)n2)C1	?	?	i	0%	i
CC(C)C(=O)N1CCCCCCNC(=O)[C@@H]2CCCC[C@@H]21	-1%	3%	1%	0%	i
SMILES	3T3 cytotox	HEK293 tox	GPT2 inhibitor	hNpr1 antagonist	Luciferase inh
COc1cccc(CNC(=O)Cn2c(-c3ccccc3)nc(C)cc2=O)c1	-16%	?	-1%	-1%	i
O=C1NC(=NC2CCCCC2)C2(CCN(Cc3cccnc3)C2)N1c1cc(F)cc(F)c1 (centres undefined)	35µM*	-11%	-14%	nt	nt
O=C(N[C@H]1CCN2C(=O)c3cc(-c4ccccc4)ccc3NC(=O)[C@H]12)c1cccc(F)c1	?	89µM*	-15%[88.5 µM]	-18%[70.6 µM]	?
O=C(Nc1cc(-c2ccncc2)nn1-c1ccccc1)c1ccccc1	?	?	4%	nt	nt
CC(=O)NC1(C)CCN(Cc2cccc(-c3cccc(Cl)c3)c2)C1 (centres undefined)	?	79µM*	-13%[88.5 µM]	2%[70.6 µM]	?
Cc1cnc(CCNC(=O)c2ccc(C#N)cc2)n1C1CCC1	-8%	i	2%	1%	i
CCc1ccc(CNC(=O)CCC2CCCN(S(=O)(=O)c3ccccc3C)C2)cc1 (centres undefined)	?	40µM*	-2%	-26%	i
CC(=O)N1C[C@@H]2CCCN3CCC[C@@H]([C@H]23)[C@H]1CCCC(=O)NCCCN1CCOCC1	i	4%	0%	2%	i
COc1cccc(-c2cc(C3CCN(C(=O)c4ccc(Cl)cc4)CC3)[nH]n2)c1	?	45µM*	i	?	i
Cc1cccc(NC(=O)c2cc(-c3ccc[nH]3)n[nH]2)c1	-19%	-2%	4%	-18%	2µM*
O=C1NC(=NC2CCCCC2)C2(CCN(Cc3cccnc3)CC2)N1c1cccnc1	2%	i	i	nt	nt
O=C(c1ccccc1Cl)N1CCC(c2nn(-c3ccccn3)c(=O)[nH]2)CC1	-13%	i	1%	nt	nt
Cc1noc(C)c1-c1cc2c(cc(C)n2C)c(-c2cccc([S+](C)(=O)[O-])c2)n1	14µM*	?	3%[88.5 µM]	-17%[70.6 µM]	i
Cc1nc(CN2C[C@H](C(=O)NCc3ccc4c(c3)OCO4)C[C@@H]2c2ccc(F)cc2)cs1	?	?	?	2%	i
CN1C[C@@H](NC(=O)Nc2ccccc2)C[C@H]1c1nc(-c2ccc(Cl)cc2)no1	?	?	-11%[88.5 µM]	?	35µM*
COc1ccc(NC(=O)NC[C@H]2COCc3nc4ccccc4n32)cc1	?	-14%[172 µM]	4%[88.5 µM]	3%[70.6 µM]	89µM*
O=C1CC2(CCN(C(=O)c3ccc4c(c3)OCO4)CC2)Oc2cc(Cl)ccc21	?	45µM*	i	-8%	i
COc1ccc(-c2cn(C)c(=O)n3cc(COc4ccc(Cl)cc4)nc23)c(C)c1	10µM*	?	2%[88.5 µM]	-1%[70.6 µM]	i
O=C(NCCc1ccccc1)c1cn2cc(-c3ccc(C(F)(F)F)cc3)sc2n1	-12%	-4%	-8%	nt	nt

Assay outcomes as filed in PubChem.
